# Wnt act = Wnt/beta-catenin pathway activators, primary screen, cell-based, plate reader, single point; Wnt/beta-catenin reporter cell assay, activator; activation, % at 9.35 µM; 1.2% of 300,000 active; AID 743398, 2014; in the data active = activation above about 30%, passing the limit was not always enough; inconclusive = no clear call, values can overlap the other calls;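 note: 0% = neutral control wells and 100% = positive control wells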
# esBAF inh = Bmi1 luciferase reporter increase in mESCs, primary screen, esBAF inhibitor project, mouse ES cells, Bmi1 luciferase knock-in, single point | 2% of 350,000 active | reporter increase, % at 12.5 µM | 24 h; 100% = twice the neutral-well signal; in the data active = activation above about 40%; inconclusive = no clear call, values can overlap the other calls;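 note: 0% = median of the plate's neutral control wells and 100% = double that signal; a rise in the Bmi1 reporter signal indicates esBAF inhibition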
# AHR activator = AHR activators, primary screen, cell-based, luminescence, luciferase reporter, human; Aryl hydrocarbon receptor (Homo sapiens), P35869; AHR-responsive luciferase reporter cells; activation, % at 5 µM; 2.5% of 320,000 active; in the data active = activation above about 47%;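 note: 0% = vehicle wells and 100% = reference agonist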
# Target sequence (P35869 whole entry, looked up): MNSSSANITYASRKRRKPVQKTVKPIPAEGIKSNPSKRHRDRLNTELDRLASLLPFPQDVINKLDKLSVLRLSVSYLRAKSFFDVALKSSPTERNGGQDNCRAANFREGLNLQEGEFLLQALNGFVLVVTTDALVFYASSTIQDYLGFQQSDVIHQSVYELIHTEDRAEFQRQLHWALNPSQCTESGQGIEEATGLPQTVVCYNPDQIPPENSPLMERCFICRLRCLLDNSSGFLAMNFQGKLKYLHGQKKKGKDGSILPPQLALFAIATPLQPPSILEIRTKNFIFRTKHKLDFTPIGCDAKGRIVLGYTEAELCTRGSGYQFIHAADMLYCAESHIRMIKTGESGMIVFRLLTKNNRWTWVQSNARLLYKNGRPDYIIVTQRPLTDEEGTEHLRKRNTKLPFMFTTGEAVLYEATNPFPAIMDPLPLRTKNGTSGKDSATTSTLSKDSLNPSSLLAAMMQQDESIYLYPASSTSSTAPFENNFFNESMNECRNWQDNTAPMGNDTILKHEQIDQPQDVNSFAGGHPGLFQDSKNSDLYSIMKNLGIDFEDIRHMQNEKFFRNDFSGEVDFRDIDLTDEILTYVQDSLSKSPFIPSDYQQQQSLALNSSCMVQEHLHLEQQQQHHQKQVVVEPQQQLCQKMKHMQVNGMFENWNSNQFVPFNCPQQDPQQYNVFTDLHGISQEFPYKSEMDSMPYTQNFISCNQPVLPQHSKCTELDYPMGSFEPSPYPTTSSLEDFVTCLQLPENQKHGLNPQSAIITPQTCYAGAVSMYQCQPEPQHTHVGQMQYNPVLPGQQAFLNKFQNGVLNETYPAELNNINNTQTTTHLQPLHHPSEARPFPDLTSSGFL
# MITF TRPM1 HTS = activators of MITF-driven TRPM1 promoter reporter, primary screen, cell-based, SK-MEL-5, luciferase, single point | SK-MEL-5 TRPM1-promoter luciferase, 24 h; % of positive control, neutral wells = 0 | activation, % at 12.5 µM | 0.75% of 300,000 active | AID 588334, 2011;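 active = mean activation of at least 80% with every replicate also reaching 80%; inconclusive = mean reaches 80% but some replicate falls short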;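 note: 0% = neutral control wells and 100% = parthenolide positive control wells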
# GAA850 FXN act = FXN promoter activators, primary screen, cell-based, luciferase luminescence, HEK293 lucGAA850; HEK293 lucGAA850 FXN promoter luciferase reporter, 24 h; percent of 10 µM SAHA response; AID 540364, 2011; 0.56% of 360,000 active; activation, % at 6 µM;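 active = activation above the average of all compounds screened plus 3 SD, cutoff fixed separately per campaign, cut at about 7.5% in these data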;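 note: 0% = DMSO wells and 100% = 10 µM SAHA wells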
# Active calls of the source: *; ? = inconclusive; . = no result given. Only some compounds are listed: those with a hit (about 4.2% of all), similar ones and a draw of the others.
SMILES,Wnt act,esBAF inh,AHR activator,MITF TRPM1 HTS,GAA850 FXN act
COCCCNc1nc2c(-c3ccc(Cl)cc3)nnn2c2ccccc12,-2.5,-4.0,39.5,-1.2,3.4
c1ccc(OCCSc2nc3ccccc3[nH]2)cc1,.,.,-4.4,87.6*,2.7
c1ccc(-c2csc(N3CCOCC3)n2)cc1,38.9*,59.9*,-2.8,81.2*,0.8
Nc1ccn(Cc2cccc(F)c2)n1,-0.7,-3.3,-1.1,8.4,0.8
O=c1oc2cc(O)ccc2cc1-c1nc2c(s1)CCc1ccccc1-2,.,.,13.7,-5.5,4.6
C[C@H](CO)N1C[C@H](C)[C@H](CN(C)Cc2ccccn2)Oc2ncc(C#CCN(C)C)cc2C1=O,.,-1.6,.,.,.
FC(F)(F)c1cnc(-c2cnc(-c3cccnc3)nc2)c(Cl)c1,?,.,-5.5,105.7*,1.6
Cc1cc(NC(=O)c2sc3ccccc3c2O)no1,34.0*,29.4,.,10.5,3.9
Cn1cccc1/C=C1\SC(=O)N(c2ccccc2)C1=O,40.7*,.,-4.8,94.5*,1.0
COc1ccc(S(=O)(=O)N(C)C[C@@H]2Oc3ccc(NS(=O)(=O)c4ccc(C)cc4)cc3CC(=O)N([C@H](C)CO)C[C@H]2C)cc1,.,-4.2,.,.,.
Cc1cc(N2CCOCC2)nc2ccc(NC(=O)CCC(=O)N3CCN(c4ccc(F)cc4)CC3)cc12,4.1,13.5,4.5,8.6,2.8
Cc1c(Cl)c([N+](=O)[O-])nn1Cc1ccc(C(=O)Nc2ccc(Cl)cn2)o1,.,.,8.8,-0.7,-4.6
Cc1c(Cl)ccc2sc(NC(=O)C3CC3)nc12,6.7,53.5*,42.8,.,2.4
COc1cc(C(=O)O/N=C(\N)c2cccc([N+](=O)[O-])c2)cc(OC)c1OC,-0.6,-1.6,1.8,11.5,-0.9
Cc1cccc(-c2cnn(-c3ccccc3)c2N)c1,24.0,56.2*,0.7,?,1.6
CCCC(=O)Nc1ccc2c(c1)C(=O)N(C)[C@H]1CC[C@H](CC(=O)Nc3ccccc3)O[C@H]1CO2,.,4.8,.,.,.
Cc1noc(C)c1NC(=O)Nc1cccc2c1O[C@@H](CN(C)C(=O)Nc1ccc(C(F)(F)F)cc1)[C@H](C)CN([C@@H](C)CO)C2=O,.,0.8,.,.,.
CCOC(=O)c1c(C)[nH]c(C)c1C(=O)CSc1ncccn1,-0.9,3.0,77.6*,8.6,0.8
Cc1ccccc1CC(=O)Nc1ccc2c(c1)CCC2,4.1,19.4,5.1,18.7,0.8
Cc1cc(O)c(C(=O)/C=C/c2cccc([N+](=O)[O-])c2)c(=O)o1,-3.6,.,10.7,.,0.8
C[C@@H]1CN([C@@H](C)CO)C(=O)Cc2cc(NS(=O)(=O)c3ccc(Cl)cc3)ccc2O[C@H]1CN(C)S(=O)(=O)c1ccccc1,.,-2.7,.,.,.
Cn1cc(C(=O)N/N=C/c2cc(Br)cs2)c2ccccc21,.,.,50.3*,.,.
CC(/C=C/c1ccccc1)=N/NC(=O)c1cc([N+](=O)[O-])cc([N+](=O)[O-])c1,-6.0,.,1.2,-44.4,1.6
COc1ccc(NC(=O)N(C)C[C@@H]2OCCCC[C@@H](C)Oc3ccc(NS(=O)(=O)c4ccc(C)cc4)cc3C(=O)N([C@@H](C)CO)C[C@H]2C)cc1,.,1.6,.,.,.
CO[C@@H]1CN(C)C(=O)c2cc(NS(=O)(=O)c3cn(C)cn3)ccc2OC[C@H](C)N(C)C[C@H]1C,.,2.0,.,.,.
SMILES,Wnt act,esBAF inh,AHR activator,MITF TRPM1 HTS,GAA850 FXN act
OCCN(CCO)c1ncnc2c1oc1ccc(Br)cc12,-2.3,1.9,71.5*,-10.6,1.0
COCCn1c(C)cc(C(=O)CSc2nc3ccccc3c(=O)n2Cc2ccco2)c1C,55.3*,96.6*,9.7,43.0,4.9
COc1cccc(C(=O)Nc2ccc3[nH]ncc3c2)c1,7.8,-0.1,52.1*,40.8,4.4
O=C(C[C@@H]1CC[C@H]2[C@@H](COC[C@H](O)CN2Cc2ccccc2)O1)N[C@H]1CCN(Cc2ccccc2)C1,.,-0.8,.,.,.
CCc1ccc(OCC(=O)Nc2ccc(-c3nc4ccccc4o3)c(O)c2)cc1,.,.,6.1,17.1,0.5
CCCCSc1nnc(-c2ccc(C)cc2)n1C,53.5*,20.4,14.9,33.8,4.0
COc1ccc(/C=N/NC(=O)C(=O)N2CCN(c3ccccc3OC)CC2)cc1,-0.4,-2.6,0.7,2.8,8.4*
Cc1c(-c2nc(-c3ccncc3)no2)cccc1[N+](=O)[O-],0.0,.,65.3*,12.1,3.0
CC1=C(C(=O)N(C)C)CC(CC(=O)NC2CCCC2)C(=O)N1CCC1=CCCCC1 (stereo not drawn),7.5,48.8*,.,.,1.5
Cc1ccc2nc(-c3ccc(NS(=O)(=O)c4c(C)n(C)c(=O)n(C)c4=O)cc3)sc2c1,47.8*,.,17.6,?,3.0
COc1ccc2nc(NC(=O)c3ccc(F)cc3)sc2c1,23.0,55.2*,-5.5,67.9,2.6
O=C(Nn1c(-c2ccccc2)nc2ccccc2c1=O)c1ccco1,.,-4.4,58.2*,-1.4,-0.1
COc1ccccc1/C(O)=C(\C#N)c1nc2ccccc2[nH]1,-0.2,.,48.2*,-0.6,-0.4
CCC(=O)N[C@H]1CC[C@@H](CCn2cc(-c3cccc(OC)c3)nn2)O[C@@H]1CO,.,-3.3,.,.,.
COc1cccc(-c2nc(-c3ccccc3)[nH]c(=O)c2C#N)c1,-1.2,-11.5,79.0*,-8.9,-1.3
OCc1ccccc1OCCCOc1cccc2cccnc12,8.6,43.5*,1.9,53.3,5.0
C[C@@H]1CN([C@H](C)CO)C(=O)c2cc(NS(=O)(=O)c3ccc(F)cc3)ccc2O[C@H]1CN(C)S(=O)(=O)c1ccccc1,.,-0.3,.,.,.
O=C(C[C@@H]1CC[C@@H](NC(=O)CCN2CCCCC2)[C@@H](CO)O1)NCc1ccc(Cl)c(Cl)c1,.,-3.9,.,.,.
CC(C)NC(=O)NCC[C@H]1CC[C@@H](NC(=O)Nc2ccccc2)[C@H](CO)O1,.,-0.8,.,.,.
CCOC(=O)C1CCN(CC(=O)c2c(C)[nH]c3ccccc23)CC1,.,-4.0,15.0,-1.5,-2.2
CCCc1cn(CC[C@@H]2CC[C@H](NC(=O)Nc3ccccc3F)[C@@H](CO)O2)nn1,.,-4.5,.,.,.
COc1ccc(NC(=O)c2cc3ccccc3cc2O)cc1,35.0*,?,23.0,79.0,6.9
COc1ccc(OCc2cc(C(=O)N3C[C@@H](C)O[C@@H](C)C3)no2)c(Cl)c1,13.4,42.4*,6.5,70.2,5.7
O=C(Cc1ccc2c(c1)OCCO2)c1c(O)cc(O)cc1O,8.1,55.4*,3.4,39.4,2.6
c1ccc(-c2nccc(-c3ccc4c(c3)OCO4)n2)cc1,8.6,50.6*,78.9*,17.4,2.9
SMILES,Wnt act,esBAF inh,AHR activator,MITF TRPM1 HTS,GAA850 FXN act
COc1ccc(-c2cc(C(=O)Nc3cccnc3)c3ccccc3n2)cc1OC,-0.2,10.1,66.8*,-0.2,-2.4
COc1ccc(C(=O)Cc2ccc3c(c2)OCO3)c(O)c1,37.4*,.,5.5,76.6,4.3
Cc1cc2cc(C)c3nnc(SCc4ccccn4)n3c2cc1C,-3.2,.,72.8*,5.7,1.1
O=C(Nc1ccc(Cl)cc1)Nc1nc(-c2sccc2Br)cs1,.,.,61.5*,3.6,1.0
Cc1nc2c(N=Nc3ccccc3F)c(N)nn2c(N)c1C#N,-1.3,.,59.6*,-4.8,2.1
C[C@H](CO)N1C[C@H](C)[C@H](CN(C)C(=O)Nc2ccc3c(c2)OCO3)Oc2ccc(NC(=O)C3CC3)cc2CC1=O,.,3.2,.,.,.
